For 24 molecules, outcome and AC50 results are on record in PubChem BioAssay (EPA / NIEHS).

Active and inactive are the calls of the source. The calls were made as follows: active = hit-call score of the fitted dose curve at least 0.9, where 1 is the maximum; inconclusive = response in the unintended direction; inactive = score below 0.9.

For the assay, the target named is Peroxisome proliferator-activated receptor gamma (Homo sapiens) (UniProt P37231). The experiment in a line: OT_PPARg_PPARgSRC1_1440: Odyssey Thera (OT) 24-hour Protein-Complementation Assay for Peroxisome Proliferator-activated Receptor Gamma/ SRC-1 Co-activator (AID 2283388).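 Also: nuclear to cytoplasmic ratio of reconstituted Venus YFP fluorescence in fixed imaged cells.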 The gist of the method: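 Transient HEK293T, YFP fragments 1-158/159-239 (mutant IFP1/IFP2) fused to PPARg/SRC-1; 24 h dosing; fix 4% formaldehyde, Draq5; Opera imaging 488/635 nm; N/C ratio, gain vs DMSO.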
Chain of Peroxisome proliferator-activated receptor gamma (Homo sapiens) (P37231 whole entry, looked up, the tested form may be a part): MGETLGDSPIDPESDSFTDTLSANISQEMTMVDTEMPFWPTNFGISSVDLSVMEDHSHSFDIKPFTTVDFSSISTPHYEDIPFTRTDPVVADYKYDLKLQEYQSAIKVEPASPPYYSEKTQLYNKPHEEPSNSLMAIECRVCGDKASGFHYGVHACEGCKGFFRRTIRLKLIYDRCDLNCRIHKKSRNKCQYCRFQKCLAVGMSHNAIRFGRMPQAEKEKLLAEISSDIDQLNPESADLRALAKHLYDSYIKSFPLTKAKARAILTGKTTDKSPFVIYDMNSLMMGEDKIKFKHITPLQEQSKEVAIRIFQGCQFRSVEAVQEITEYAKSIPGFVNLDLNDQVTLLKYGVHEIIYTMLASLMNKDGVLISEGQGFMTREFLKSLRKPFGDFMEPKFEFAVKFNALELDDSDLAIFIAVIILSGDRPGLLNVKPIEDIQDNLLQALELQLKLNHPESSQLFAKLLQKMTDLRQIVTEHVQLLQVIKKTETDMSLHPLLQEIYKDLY
`O=C(O)C(F)(F)C(F)(F)C(F)(F)C(F)(F)C(F)(F)C(F)(F)F`: the result was inactive.

`COP(=S)(OC)Oc1ccc(Sc2ccc(OP(=S)(OC)OC)cc2)cc1`: the outcome was inactive.

As for `O=C(O)C(F)(F)C(F)(F)C(F)(F)C(F)(F)C(F)(F)C(F)(F)C(F)(F)C(F)(F)C(F)(F)C(F)(F)F`, the outcome was inactive. As to `CCN1CCC2(CC1)COc1cc3c(cc12)N(C(=O)c1ccc(-c2ccc(-c4nnc(C)o4)cc2C)cc1)CC3`, the molecule was classed as inactive.

Turning to `CCCCOCCOC(C)=O`, the result was inactive. With `CCCCCCCCc1ccc(O)cc1`, the outcome was inactive. Consider `N#CN=C(N)N`, for which the molecule was called inactive. On to `CCC[CH2][Sn]([Cl])([Cl])[Cl]`, for which the molecule was classed as inactive. In the case of `CC(C)(c1ccccc1)c1ccc(O)c(C(C)(C)c2ccccc2)c1`, the call was inactive. On to `COC(=O)c1sccc1S(=O)(=O)NC(=O)Nc1nc(C)nc(OC)n1`, for which the call was inactive. Same read-out and setting: the entry for `O=[N+]([O-])c1ccc(O)c([N+](=O)[O-])c1` is “inactive”.

As to `COc1ccc(C=O)cc1`, the molecule was classed as inactive.

`Cn1sc(Cl)cc1=O`: the molecule was called inactive.

On to `CCOC(=O)Nc1cccc(OC(=O)Nc2ccccc2)c1`, for which the outcome was inactive.

For `CC(=O)C=C(C)C`, the call was inactive. In the case of `Cl/C=C\C[N+]12CN3CN(CN(C3)C1)C2`, the outcome was inactive. For the molecule `c1cc[c]([Hg][c]2ccccc2)cc1`, the AC50 is 50 µM (active). For `CC(=O)[O][Hg][c]1ccccc1`, the outcome was inactive. With `C=CC(=O)OCCCCCC(C)C`, the molecule was called inactive.

Turning to `Clc1nc(Cl)nc(Cl)n1`, the call was inactive.

Take `Oc1cccc2cccnc12`: the molecule was called inactive. On to `O=S(=O)(c1ccc(Cl)cc1)c1ccc(Cl)cc1`, for which the molecule was classed as inactive. Turning to `C=CCc1ccc(OC)cc1`, the molecule was classed as inactive. For the molecule `OCc1ccco1`, the call was inactive.
